The record followed here is PubChem BioAssay.

What is called inhibition is the drop in the measured response relative to a control, in per cent.

The source made the active and inactive calls.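 How the source made its calls, unless noted: active means visually confirmed hit in the image check and inhibition above 20%; inconclusive means visually confirmed hit but inhibition not above 20%; inactive means no visual hit in the image check.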

The nature of test [1]: inhibitors of TNFa-induced NFkB p65 translocation, primary screen, imaging, HUVEC, MLSMR starter and 10KST1 sets (AID 438;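 active means inhibition above 20% together with a positive visual image hit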;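 further: compound added about 3h40 before a 20 min TNFalpha stimulation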;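 on inhibition: signal is the nuclear over cytoplasmic p65 intensity ratio per well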). The conditions noted are these: HUVEC TNFa-induced p65 nuclear translocation; cell count: measured here: nuclei count (cytotoxicity indicator), at 2.08 µM; inhibition: at 2 µM, stronger effect = higher value, 0% TNFa-plus-vehicle, 100% no-TNFa wells.
A short description of test [2]: reduction of polyQ htt aggregates in cells – imaging, exon1htt(103Q)mCFP cells, high-content imaging, primary screen (AID 483;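 active means visual image review flags a hit and inhibition of aggregation exceeds 20%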;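 further: compound exposure lasted 3 days before fixation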;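 on nuclei count: percent of the per-plate median nuclei count of sample wells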). The conditions noted are these: exon1htt(103Q)mCFP cell line, aggregate imaging, at 2 µM; inhibition of aggregation: stronger effect = higher value; nuclei count: measured here: cell count, toxicity.
Test [3] in a line: endothelial E-selectin expression blockers – imaging, HUVEC, immunofluorescence, MLSMR starter and 10KST1 sets, primary screen (AID 487).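 On inhibition: signal is fraction of cell area covered by stained E-selectin grains.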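 On nuclei count: 100% = median nuclei count of all wells on the same plate.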 The conditions noted are these: HUVEC TNFalpha-induced E-selectin immunofluorescence imaging, at 2 µM; inhibition: stronger effect = higher value; nuclei count: measured here: cell number, toxicity.
For test [4], the target named is Voltage-gated potassium channel subunit beta-2 (Rattus norvegicus) (UniProt P62483). The test can be described thus: inhibitors of rat Kvbeta2 reductase activity – biochemical, NADPH fluorescence, primary screen (AID 622;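 active means fluorescence slope higher than the sample average by over 3 SD, cut at about -0.22 in these data, passing the limit was not always enough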;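 further: slope of raw intensity against log time taken from 70 to 1610 s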). As to conditions: recombinant KvBeta, 4-cyanobenzaldehyde reduction, at 10 µM, stronger effect = higher value.
Sequence of Voltage-gated potassium channel subunit beta-2 (Rattus norvegicus) (P62483 whole entry, looked up): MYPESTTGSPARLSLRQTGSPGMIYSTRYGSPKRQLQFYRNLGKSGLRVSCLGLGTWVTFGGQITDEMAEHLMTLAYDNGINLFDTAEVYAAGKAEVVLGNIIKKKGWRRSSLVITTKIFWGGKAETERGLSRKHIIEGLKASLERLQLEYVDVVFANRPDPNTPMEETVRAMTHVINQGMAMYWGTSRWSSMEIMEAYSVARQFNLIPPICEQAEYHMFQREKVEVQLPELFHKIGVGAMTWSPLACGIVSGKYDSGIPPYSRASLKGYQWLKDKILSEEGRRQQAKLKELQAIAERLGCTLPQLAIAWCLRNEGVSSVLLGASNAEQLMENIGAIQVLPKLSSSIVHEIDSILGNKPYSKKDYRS
Test [5] has the same target. The test can be described thus: enhancers of rat Kvbeta2 NADPH turnover – biochemical, NADPH fluorescence, primary screen (AID 623;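 active means NADPH fluorescence slope more negative than the mean of all samples by about 3 SD, 99.7% confidence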;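 further: fluorescence intensity change per second fitted from 20 to 320 s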). As to conditions: Recombinant KvBeta, NADPH fluorescence decrease slope, 10 min; at 10 µM; stronger effect = lower value.
In test [6] the target is Alpha-2C adrenergic receptor (Homo sapiens) (UniProt P18825). In words: compounds altering alpha2C-coupled GIRK flux – cell-based, HEK293 alpha2C/GIRK1/2, thallium flux, primary screen (AID 624;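 active means fluorescence slope after compound addition differing from the mean of all screened samples at 99.7% confidence, in either direction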;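 further: slope of fluorescence ratio to pre-addition baseline per second over 15 to 24 s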). As to conditions: thallium flux BTC fluorescence, at 10 µM, actives lie on both sides.
Sequence of Alpha-2C adrenergic receptor (Homo sapiens) (P18825 whole entry, looked up): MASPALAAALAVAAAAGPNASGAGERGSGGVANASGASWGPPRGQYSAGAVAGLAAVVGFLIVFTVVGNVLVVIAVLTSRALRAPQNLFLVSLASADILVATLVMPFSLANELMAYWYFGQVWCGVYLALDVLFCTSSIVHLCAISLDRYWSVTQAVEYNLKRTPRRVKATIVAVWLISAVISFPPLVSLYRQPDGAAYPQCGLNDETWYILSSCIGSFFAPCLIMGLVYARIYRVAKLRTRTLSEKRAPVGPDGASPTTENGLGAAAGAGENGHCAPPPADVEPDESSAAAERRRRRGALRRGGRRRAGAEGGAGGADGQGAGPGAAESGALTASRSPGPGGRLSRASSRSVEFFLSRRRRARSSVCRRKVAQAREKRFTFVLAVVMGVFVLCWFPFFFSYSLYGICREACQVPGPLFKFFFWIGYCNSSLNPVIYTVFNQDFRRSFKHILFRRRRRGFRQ
The nature of test [7]: blockers of RIG-like receptor reporter activation – cell-based, Sendai virus stimulus, luciferase, 10K MLSCN set, TLR/RLR signaling modifier project, primary screen (AID 602276;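 active means inhibition at or above 50% at 10 µM; inactive means inhibition below 50%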;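 further: firefly luciferase from ISG56 promoter only with Renilla not read in this screen; 0% = Sendai virus plus DMSO and 100% = medium plus DMSO without virus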). The conditions noted are these: HEK293 RL24 IRF3 luciferase reporter, at 10 µM, stronger effect = higher value. (In a reporter assay the amount or activity of a reporter protein is the signal.)
Test [8] can be described thus: TLR3 IRF3 reporter activation blockers – cell-based, poly I:C stimulus, luciferase, 10K MLSCN set, primary screen (AID 602277;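 active means inhibition of the reporter signal at or above 50%; inactive means inhibition below 50%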). The conditions noted are these: HEK293-TLR3 RL24 IRF3 luciferase reporter, at 10 µM, stronger effect = higher value.

`CCOC(=O)N1CCN(c2c(N3CCc4ccccc4C3)c(=O)c2=O)CC1`: in test [1], the cell count worked out at 558. The inhibition in test [1] was 1.2% (inactive); in test [3], -46.4% (inactive); in test [7], 10.9% (inactive); in test [8], 16.4% (inactive). The inhibition of aggregation in test [2] was 13.2% (inactive). The nuclei count in test [2] turned out to be 102%; in test [3], 122%. Further, in test [4], the fluorescence slope is -0.538 (inactive). For the same molecule, in test [5], the NADPH fluorescence slope is -2.6e-05 (inactive). Further, the slope in test [6] was 0.00721 (inactive).

`Cc1ccc(N2CCN(c3ccc(C)cc3)C(CC(=O)O)C2=O)cc1` (centres undefined): the cell count in test [1] was 549. For the same molecule, the inhibition in test [1] is -4.7% (inactive); in test [3], 12.6% (inactive); in test [7], 5.38% (inactive); in test [8], 4.47% (inactive). Further, the inhibition of aggregation in test [2] was 3.3% (inactive). Further, the values for the nuclei count in test [2] and in test [3] were 92.3% and 108%, respectively. Moreover, the fluorescence slope in test [4] was -0.499 (inactive). The NADPH fluorescence slope in test [5] is 1.5e-05 (inactive). Also, in test [6], the slope is 0.00583 (inactive).

As for `COc1ccc2c(CC(=O)Nc3nnc(C4CC4)s3)coc2c1`, in test [1], the cell count turned out to be 286. The inhibition in test [1] was -15.7% (inactive); in test [3], -13.2% (inactive); in test [7], 9.99% (inactive); in test [8], 14.7% (inactive). Further, the inhibition of aggregation in test [2] is 7.5% (inactive). The nuclei count in test [2] is 105%; in test [3], 111%. The fluorescence slope in test [4] is -0.482 (inactive). Besides, the NADPH fluorescence slope in test [5] was -0.000211 (inactive). For the same molecule, in test [6], the slope is 0.00533 (inactive).

Regarding `CCCCNc1cc(C)oc(=O)c1C(C)=O`, the cell count in test [1] was 590. Also, the inhibition in test [1] was 10.2% (inactive); in test [3] it was -81% (inactive); in test [7], -0.373% (inactive); in test [8] it was 22.9% (inactive). In test [2], the inhibition of aggregation is 11.4% (inactive). Besides, the nuclei count in test [2] is 97.3%; in test [3], 123%. The fluorescence slope in test [4] is -0.443 (inactive). The NADPH fluorescence slope in test [5] is 2e-05 (inactive). Also, in test [6], the slope is 0.006 (inactive).

Take `CCOc1ccc(NC(=O)Cn2nnc(-c3ccccc3F)n2)cc1`: the cell count in test [1] worked out at 513. The inhibition in test [1] is -2.7% (inactive); in test [3], -32.4% (inactive); in test [7] it was 9.14% (inactive); in test [8], 12.8% (inactive). Besides, the inhibition of aggregation in test [2] was 19% (inactive). Besides, the nuclei count is 88.3% in test [2] and 103% in test [3]. Moreover, the fluorescence slope in test [4] is -0.539 (inactive). The NADPH fluorescence slope in test [5] was 2.1e-05 (inactive). The slope in test [6] was 0.00657 (inactive).

`Cc1c(C(=O)Nc2ccncc2)oc2c1C(=O)CC(C)(C)C2`: in test [1], the cell count is 254. Moreover, the inhibition in test [1] was 9.6% (inactive); in test [3], -44.5% (inactive); in test [7], 7.94% (inactive); in test [8] it was -3.33% (inactive). For the same molecule, the inhibition of aggregation in test [2] was 18.9% (inactive). For the same molecule, the nuclei count in test [2] amounted to 85.4%; in test [3] it was 97.2%. The fluorescence slope in test [4] was -0.408 (inactive). Also, in test [5], the NADPH fluorescence slope is -2.8e-05 (inactive). Also, the slope in test [6] is 0.00527 (inactive).

On to `CCOC(=O)C1CCN(c2c(Nc3ccc4c(c3)OCCO4)c(=O)c2=O)CC1`, for which the cell count in test [1] turned out to be 789. The inhibition in test [1] is 4.6% (inactive); in test [3] it was -129% (inactive); in test [7], 44% (inactive); in test [8] it was 27.5% (inactive). In addition, in test [2], the inhibition of aggregation was 0.6% (inactive). Further, the values for the nuclei count in test [2] and in test [3] were 106% and 125%, respectively. Besides, the fluorescence slope in test [4] was -0.622 (inactive). Besides, the NADPH fluorescence slope in test [5] is 2.4e-05 (inactive). Moreover, the slope in test [6] was 0.0056 (inactive).

As for `CN1CCc2c(sc3c2c(=O)n(-c2cccc(Cl)c2)c2nncn32)C1`, the cell count in test [1] was 579. For the same molecule, the inhibition in test [1] was 13.9% (inactive); in test [3], 37.3% (inactive); in test [7], -7.55% (inactive); in test [8], 11.7% (inactive). The inhibition of aggregation in test [2] was 5.9% (inactive). Also, the nuclei count in test [2] was 112%; in test [3], 105%. Besides, the fluorescence slope in test [4] is -0.513 (inactive). Moreover, in test [5], the NADPH fluorescence slope is -3.5e-05 (inactive). The slope in test [6] is 0.00609 (inactive).

As for `COc1cc2c(cc1OC)-c1cc(Nc3ccc4c(c3)OCCO4)nc(=O)n1CC2`, the cell count in test [1] is 649. The inhibition in test [1] was -6.9% (inactive); in test [3] it was 5.7% (inactive); in test [7] it was 41.3% (inactive); in test [8] it was 44.1% (inactive). For the same molecule, the inhibition of aggregation in test [2] is 0.9% (inactive). The nuclei count in test [2] is 104%; in test [3], 128%. Also, the fluorescence slope in test [4] is -0.41 (inactive). Besides, in test [5], the NADPH fluorescence slope is -5.2e-06 (inactive). Besides, the slope in test [6] is 0.00445 (inactive).

Consider `O=C(c1ccc(Br)o1)N1CCN(c2ccc3nnc(-c4ccccc4)n3n2)CC1`, for which the cell count in test [1] came out at 634. The inhibition in test [1] is -0.5% (inactive); in test [3] it was -91.9% (inactive); in test [7], -4.83% (inactive); in test [8], -337% (inactive). Also, the inhibition of aggregation in test [2] is 3% (inactive). Besides, the nuclei count turned out to be 80.7% in test [2] and 120% in test [3]. Further, the fluorescence slope in test [4] was -0.602 (inactive). Besides, the NADPH fluorescence slope in test [5] is -3.4e-05 (inactive). Moreover, the slope in test [6] was 0.00664 (inactive).

Regarding `O=C(c1ccc(S(=O)(=O)N2CCOCC2)cc1)N(c1ccc(F)cc1)C1C=CS(=O)(=O)C1` (centres undefined), the cell count in test [1] was determined as 774. Further, the inhibition in test [1] was -19.7% (inactive); in test [3], -74.8% (inactive); in test [7] it was 3.76% (inactive); in test [8], 13.3% (inactive). Also, the inhibition of aggregation in test [2] is 30.2% (inactive). For the same molecule, the values for the nuclei count in test [2] and in test [3] were 111% and 107%, respectively. Moreover, the fluorescence slope in test [4] was -0.288 (inactive). For the same molecule, in test [5], the NADPH fluorescence slope is 1.6e-05 (inactive). Also, the slope in test [6] was 0.0046 (inactive).

In the case of `O=c1c(-c2ccc(Br)cc2)coc2c(CN3CCOCC3)c(O)ccc12`, the cell count in test [1] amounted to 557. Also, the inhibition in test [1] is -2.4% (inactive); in test [3], -9.2% (inactive); in test [7], 2.64% (inactive); in test [8], -17.1% (inactive). The inhibition of aggregation in test [2] is -1.6% (inactive). Moreover, the nuclei count in test [2] came out at 102%; in test [3], 118%. Also, the fluorescence slope in test [4] is -0.0321 (active). Besides, in test [5], the NADPH fluorescence slope is 3.3e-05 (inactive). Also, the slope in test [6] was 0.00611 (inactive).

With `CCOC(=O)c1ccc(COC(=O)c2cc3ccccc3oc2=O)o1`, the cell count in test [1] is 607. In addition, the inhibition in test [1] is -1.2% (inactive); in test [3], -39.1% (inactive); in test [7] it was -6.72% (inactive); in test [8] it was -32.7% (inactive). The inhibition of aggregation in test [2] is 1.7% (inactive). Also, the nuclei count in test [2] amounted to 101%; in test [3], 96.9%. Further, the fluorescence slope in test [4] is -0.48 (inactive). Also, in test [5], the NADPH fluorescence slope was 1.6e-06 (inactive). The slope in test [6] was 0.00426 (inactive).

As to `COc1ccc(NC(=O)CSc2nnc(-c3ccccc3C)n2C)cc1`, the cell count in test [1] was found to be 661. For the same molecule, the inhibition in test [1] is 1.6% (inactive); in test [3], 81.4% (active); in test [7], 5.44% (inactive); in test [8], 28.1% (inactive). Moreover, the inhibition of aggregation in test [2] is 3.2% (inactive). In addition, the nuclei count was 121% in test [2] and 111% in test [3]. The fluorescence slope in test [4] was -0.422 (inactive). Also, the NADPH fluorescence slope in test [5] was -3.9e-05 (inactive). Further, the slope in test [6] was 0.0036 (inactive).
